Holding throughout (conditions): incubation time: 27 h, anaerobic, 37 °C
The test system of experiment [1] is Escherichia coli IAI1. The experiment in a line: growth (OD595) fold change vs plate DMSO controls (fold change (ratio)); higher = more growth. The procedure, abridged:
(§1)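 Growth is expressed as the fold change relative to the median of the DMSO control wells on each plate. Cultures in mGAM were grown anaerobically in 96-well plates for 27 h at 37 °C, shaken, and read at 595 nm. Readings were blank-subtracted, corrected for compound background with 20 µM compound solutions in water, and converted to OD with a calibration factor of 5. Fold changes above 1.5 were set to NA, and each value is the mean of 2 biological replicates.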

Experiment [2] deals with Klebsiella aerogenes DSM 30053. The description is as above. A digest of the protocol:
as §1

For experiment [3], the system named is Ruminococcus gnavus DSM 108212. The experiment is described as above. The procedure, abridged: as §1
Experiment [4] deals with Klebsiella aerogenes DSM 30053. The experiment in a line: fold change of Histamine concentration vs plate DMSO controls (fold change (ratio)); higher = more amine produced, active = hit call of the paper (significant change in both replicates, either direction). A digest of the protocol: (§2)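 In 80 µL wells, cultures of four gut bacterial strains in mGAM started at OD 0.1 before a 1:1 dilution and grew anaerobically at 37 °C for 27 h. Compounds were added to 20 µM final, except sweeteners at 50 µM final. After extraction of whole cultures with cold acetonitrile/methanol plus 0.1% formic acid and centrifugation, amines were measured by LC–triple-quadrupole MS in dynamic MRM mode against external calibration curves, with within-batch drift correction. Values give fold change over DMSO controls on the same plate, averaged across 2 biological replicates.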

In experiment [5] the test system is Ruminococcus gnavus DSM 108212. The experiment in a line: fold change of Tryptamine concentration vs plate DMSO controls (fold change (ratio)); higher = more amine produced, active = hit call of the paper (significant change in both replicates, either direction). The procedure, abridged:
as §2

Experiment [6] has as its system Escherichia coli IAI1. The experiment in a line: fold change of Putrescine concentration vs plate DMSO controls (fold change (ratio)); higher = more amine produced, active = hit call of the paper (significant change in both replicates, either direction). The procedure, abridged:
as §2

Experiment [7] deals with Klebsiella aerogenes DSM 30053. Described as above. The procedure, abridged:
as §2

In experiment [8] the test system is Escherichia coli IAI1. The experiment in a line: fold change of Cadaverine concentration vs plate DMSO controls (fold change (ratio)); higher = more amine produced, active = hit call of the paper (significant change in both replicates, either direction). A digest of the protocol:
as §2

The subject of experiment [9] is Klebsiella aerogenes DSM 30053. Described as above. The procedure, abridged:
as §2

For experiment [10], the system named is Ruminococcus gnavus DSM 108212. The experiment in a line: fold change of 2-Phenylethylamine concentration vs plate DMSO controls (fold change (ratio)); higher = more amine produced, active = hit call of the paper (significant change in both replicates, either direction). The procedure, abridged:
as §2

Experiment [11] deals with Clostridium sporogenes DSM 1664. The experiment in a line: growth (OD595) fold change vs plate DMSO controls (fold change (ratio)); higher = more growth. A digest of the protocol: as §1
For experiment [12] the test system is unchanged. The experiment in a line: fold change of Tryptamine concentration vs plate DMSO controls (fold change (ratio)); higher = more amine produced, active = hit call of the paper (significant change in both replicates, either direction). The procedure, abridged:
as §2

Structures can show the parent of a compound that is named as a salt.

Eight molecules from the supplement of paper PMC12494721 can be followed below.

On to `C[C@H]1[C@H](NC(=O)/C(=N\OC(C)(C)C(=O)O)c2csc(N)n2)C(=O)N1S(=O)(=O)O` [Aztreonam] (20 µM), for which the values for the growth (in the experiment with Escherichia coli IAI1 [1]; in experiment [2]; in experiment [3]) were 1.04, 0.662 and 1.04, respectively. For the same molecule, the “fold change of Histamine concentration” value in experiment [4] was 0.865 (inactive). Further, the “fold change of Tryptamine concentration” value in [5] is 1.05 (inactive). The “fold change of Putrescine concentration” value is 0.86 (inactive) in the experiment on Escherichia coli IAI1 [6] and 1.13 (inactive) in experiment [7]. Further, the “fold change of Cadaverine concentration” value in the experiment on Escherichia coli IAI1 [8] was 1.03 (inactive); in experiment [9] it was 1.06 (inactive). Also, in [10], the “fold change of 2-Phenylethylamine concentration” value was 1.04 (inactive).

As for `O=C(O)[C@H]1/C(=C/CO)O[C@@H]2CC(=O)N21` [Clavulanate potassium salt] (20 µM), the growth worked out at 0.883 in experiment [11], 1.01 in the experiment on Escherichia coli IAI1 [1] and 0.977 in [2]. For the same molecule, the “fold change of Histamine concentration” value in experiment [4] is 1.02 (inactive). The figures for the “fold change of Tryptamine concentration” value in [12] and in experiment [5] were 1.01 (inactive) and 0.997 (inactive), respectively. Besides, the “fold change of Putrescine concentration” value was 0.96 (inactive) with Escherichia coli IAI1 [6] and 1 (inactive) in experiment [7]. The figures for the “fold change of Cadaverine concentration” value (with Escherichia coli IAI1 [8]; in [9]) were 1.05 (inactive) and 0.998 (inactive), respectively. For the same molecule, the “fold change of 2-Phenylethylamine concentration” value in experiment [10] was 1.02 (inactive).

With `O=C1CN(/N=C/c2ccc([N+](=O)[O-])o2)C(=O)N1` [Nitrofurantoin] (20 µM), the figures for the growth (in [11]; in the experiment on Escherichia coli IAI1 [1]; in [2]) were 1.01, 0.997 and 0.868, respectively. Besides, the “fold change of Histamine concentration” value in experiment [4] was 1.07 (inactive). Moreover, the “fold change of Tryptamine concentration” value in experiment [12] is 0.931 (inactive); in [5] it was 0.808 (inactive). Besides, the “fold change of Putrescine concentration” value in the experiment with Escherichia coli IAI1 [6] is 0.729 (active); in experiment [7] it was 0.962 (inactive). Further, the “fold change of Cadaverine concentration” value is 1.81 (active) in the experiment on Escherichia coli IAI1 [8] and 0.997 (inactive) in experiment [9]. Also, the “fold change of 2-Phenylethylamine concentration” value in experiment [10] is 0.923 (inactive).

For the molecule `CCc1c2c(nc3ccc(OC(=O)N4CCC(N5CCCCC5)CC4)cc13)-c1cc3c(c(=O)n1C2)COC(=O)[C@]3(O)CC` [Irinotecan hydrochloride trihydrate] (20 µM), the figures for the growth (with Escherichia coli IAI1 [1]; in experiment [2]; in experiment [3]) were 1.05, 0.974 and 1.06, respectively. Besides, the “fold change of Histamine concentration” value in [4] is 1.03 (inactive). Moreover, the “fold change of Tryptamine concentration” value in [5] is 0.937 (inactive). The “fold change of Putrescine concentration” value in the experiment on Escherichia coli IAI1 [6] is 1.11 (inactive); in experiment [7], 1 (inactive). Moreover, the “fold change of Cadaverine concentration” value is 0.994 (inactive) in the experiment with Escherichia coli IAI1 [8] and 0.988 (inactive) in experiment [9]. Moreover, in experiment [10], the “fold change of 2-Phenylethylamine concentration” value was 0.89 (inactive).

With `Cc1ccc(NC(=O)c2ccc(CN3CCN(C)CC3)cc2)cc1Nc1nccc(-c2cccnc2)n1` [Imatinib] (20 µM), the growth in the experiment with Escherichia coli IAI1 [1] is 1.07; in experiment [2], 1.05; in [3] it was 1.17. In addition, in [4], the “fold change of Histamine concentration” value was 1.01 (inactive). Also, the “fold change of Tryptamine concentration” value in [5] was 1.07 (inactive). Moreover, the entries for the “fold change of Putrescine concentration” value (in the experiment with Escherichia coli IAI1 [6]; in [7]) were 0.954 (inactive) and 0.962 (inactive), respectively. For the same molecule, the “fold change of Cadaverine concentration” value is 0.95 (inactive) with Escherichia coli IAI1 [8] and 1.04 (inactive) in experiment [9]. In addition, in [10], the “fold change of 2-Phenylethylamine concentration” value was 1.08 (inactive).

Consider `CC(C)(c1cc(Br)c(O)c(Br)c1)c1cc(Br)c(O)c(Br)c1` (20 µM), for which the results for the growth (in experiment [11]; in the experiment on Escherichia coli IAI1 [1]; in experiment [2]) were 0, 1.04 and 1.05, respectively. Further, in experiment [4], the “fold change of Histamine concentration” value is 0.929 (inactive). Moreover, the “fold change of Tryptamine concentration” value in experiment [12] is 0.0166 (active); in experiment [5], 0.366 (active). Besides, the “fold change of Putrescine concentration” value in the experiment with Escherichia coli IAI1 [6] was 0.967 (inactive); in [7], 1.01 (inactive). Moreover, the “fold change of Cadaverine concentration” value in the experiment with Escherichia coli IAI1 [8] is 0.996 (inactive); in [9], 1.04 (inactive). Besides, the “fold change of 2-Phenylethylamine concentration” value in experiment [10] is 0.404 (inactive).

On to `OC(c1cc(C(F)(F)F)nc2c(C(F)(F)F)cccc12)C1CCCCN1` (configuration not stated) [Mefloquine hydrochloride] (20 µM), for which the growth in experiment [11] came to 0.869; with Escherichia coli IAI1 [1], 0.858; in experiment [2], 0.808; in experiment [3], 1.

With `CN(CCOc1ccc(NS(C)(=O)=O)cc1)CCc1ccc(NS(C)(=O)=O)cc1` [Dofetilide] (20 µM), the growth in the experiment with Escherichia coli IAI1 [1] was found to be 0.972; in experiment [2] it was 1.03; in [3] it was 0.827. Besides, in [4], the “fold change of Histamine concentration” value is 1 (inactive). In addition, the “fold change of Tryptamine concentration” value in [5] is 1.04 (inactive). The “fold change of Putrescine concentration” value in the experiment on Escherichia coli IAI1 [6] was 0.989 (inactive); in experiment [7], 0.984 (inactive). For the same molecule, the figures for the “fold change of Cadaverine concentration” value (in the experiment on Escherichia coli IAI1 [8]; in experiment [9]) were 1.05 (inactive) and 1 (inactive), respectively. The “fold change of 2-Phenylethylamine concentration” value in experiment [10] is 0.998 (inactive).
